This note sets out measurements from ChEMBL document CHEMBL3433997, “St. Jude Leishmania screening dataset” (2016).

As a reminder, the inhibition is the drop in the measured response relative to a control, in per cent.

What all share (format): functional
In test [1] the target is Solute carrier family 2, facilitated glucose transporter member 1 (Homo sapiens) (UniProt P11166). Description: ST_JUDE_LEISH: Cytotoxicity at 2uM final concentration against transgenic Leishmania Mexicana promastigotes LmGLUT1 that are glucose transport deficient and complemented with the human glucose transporter GLUT1. Activity is measured by DNA content using SYBR green in vitro.

Test [2] deals with Hexose transporter 1 (Plasmodium falciparum) (UniProt O97467). Nature of the test: ST_JUDE_LEISH: Cytotoxicity at 2uM final concentration against transgenic Leishmania Mexicana promastigotes LmPfHT that are glucose transport deficient and complemented with the Plasmodium falciparum hexose transporter. Activity is measured by DNA content using SYBR green in vitro.
The target of test [3] is Glucose transporter (Leishmania mexicana) (UniProt O61059). Nature of the test: ST_JUDE_LEISH: Cytotoxicity at 2uM final concentration against transgenic Leishmania Mexicana promastigotes LmGT2 that are glucose transport deficient and complemented with the L. Mexicana glucose transporter 2. Activity is measured by DNA content using SYBR green in vitro.

Sequence of Solute carrier family 2, facilitated glucose transporter member 1 (Homo sapiens) (P11166 whole entry): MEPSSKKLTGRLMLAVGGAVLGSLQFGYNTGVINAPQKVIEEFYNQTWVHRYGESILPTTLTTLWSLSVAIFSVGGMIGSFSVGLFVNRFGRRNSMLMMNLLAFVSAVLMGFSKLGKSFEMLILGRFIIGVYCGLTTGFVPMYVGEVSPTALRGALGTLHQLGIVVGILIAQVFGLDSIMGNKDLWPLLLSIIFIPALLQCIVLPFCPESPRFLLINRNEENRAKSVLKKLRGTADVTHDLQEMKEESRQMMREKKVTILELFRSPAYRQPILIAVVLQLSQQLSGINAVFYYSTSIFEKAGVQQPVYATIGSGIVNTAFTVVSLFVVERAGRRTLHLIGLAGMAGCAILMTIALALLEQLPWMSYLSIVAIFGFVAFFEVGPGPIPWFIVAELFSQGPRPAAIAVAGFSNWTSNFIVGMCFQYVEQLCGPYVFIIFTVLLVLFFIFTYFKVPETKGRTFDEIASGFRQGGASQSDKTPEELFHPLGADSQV

Take `CN1CCCN(Cc2cccc(-c3cccc(NC(=O)c4ccc(Cl)cc4)c3)c2)CC1`: the inhibition worked out at 5.97% in test [1], 4.21% in test [2] and 3.68% in test [3].
Taken in the same sequence, the figures for `Cc1cc2nc(-c3ccc(C(=O)NC4CCN(Cc5ccccc5)CC4)cc3)[nH]c2cc1C` were 14.1%, 12.9% and 10.7%.
Taken in the same sequence, the figures for `CCc1cn2c3c(cc(C(=O)N[C@@H](Cc4ccccc4)[C@H](O)CNC4CCCCC4)cc13)N(C)S(=O)(=O)C2` were 2.09%, 2.23% and 2.69%.
Taken in the same sequence, the figures for `Cc1ccc(C(=O)Nc2cccc(-c3ccc(N4CCN(C)CC4)nn3)c2)cc1[N+](=O)[O-]` were 1.32%, -0.23% and -1.16%.
With `O=C(Nc1ccccc1Cc1ccccc1)c1ccccc1C(F)(F)F`, the inhibition in test [1] was 6.25%; in test [2], 1.68%; in test [3], 2.61%.
With `O=C(Nc1ccc(-c2ccccc2)cc1)Nc1cccc(Cn2nc(Cl)c(N3CCCNCC3)cc2=O)c1`, the inhibition was 3.71% in test [1], 0.49% in test [2] and 0.24% in test [3].
Consider `CCOC(=O)c1ccc(NCc2ccccn2)cc1`, for which the inhibition in test [1] worked out at 3.11%; in test [2], 3.01%; in test [3], 2.96%.
Taken in the same sequence, the figures for `Cn1cccc1C(=O)NCC(CCNc1cc(=O)c2ccccc2[nH]1)NCc1cc(Br)cc(Br)c1` (centres undefined) were 0.88%, 2.6% and 1.58%.
Taken in the same sequence, the figures for `O=C(c1cc(-c2cccs2)n[nH]1)N1CCN(S(=O)(=O)c2ccc(Cl)s2)CC1` were 3.98%, 1.77% and 2.9%.
Consider `C=CCN1C(=O)c2[nH]nc(-c3cc(C)c(C)cc3O)c2C1c1cccc(Br)c1` (centres undefined), for which the inhibition in test [1] worked out at 2.03%; in test [2], 1.25%; in test [3], 1.27%.
Consider `COCCNC(=O)c1ccc(OC2CCN(Cc3ccc(F)c(F)c3)CC2)c(Cl)c1`, for which the inhibition is 0.95% in test [1], 1.83% in test [2] and -2.21% in test [3].
Taken in the same sequence, the figures for `COc1cc(OC)c2c(C)cc(NCCCn3ccnc3)nc2c1` were 2.59%, 3.68% and 0.88%.
With `COc1ccc(CN2CCCC(C(=O)c3ccc(C(F)(F)F)cc3)C2)c(O)c1` (centres undefined), the results for the inhibition in test [1], in test [2] and in test [3] were 4.79%, 4.48% and 3.56%, respectively.
In the case of `CN(c1ccc2c(c1)nc(Nc1cc(C(C)(C)C)on1)n2C)c1ccnc(Nc2ccc(CS(C)(=O)=O)cc2)n1`, the values for the inhibition in test [1], in test [2] and in test [3] were -1.02%, 0.41% and -1.74%, respectively.
Taken in the same sequence, the figures for `O=C(/C=C/c1ccc(Cl)c(Cl)c1)NCCCCCN1CCC(NC(=O)c2ccc(F)cc2F)CC1` were -3.32%, 5.55% and -1.5%.
Taken in the same sequence, the figures for `CC(C)(C)c1ccc(OC(=O)c2ccc(NC(=O)N[C@@H](Cc3ccc(O)cc3)C(=O)NC3CCN(Cc4ccc(O)cc4)C3)cc2)cc1` (some centres undefined) were 9.86%, 4% and 9.56%.
With `Nc1c(-c2ccc(C(=O)NCCNCc3ccccc3)cc2)cnn1-c1ccc(C(F)(F)F)cc1`, the inhibition in test [1] was 3.28%; in test [2], 2.76%; in test [3], -0.31%.
As to `COc1ccc(CNCc2cccc(-c3ccc(-c4nc5cc(C(F)(F)F)ccc5[nH]4)cc3)c2)cc1`, the inhibition in test [1] came out at 7.79%; in test [2], 6.65%; in test [3], 6%.
Taken in the same sequence, the figures for `c1cncc(CCNCc2ccc(-c3ccc(-c4nc5ccccc5[nH]4)s3)cc2)c1` were 8.43%, 6.34% and 0.7%.
As to `CN1CCN(c2ccc(Nc3nc(N)c4ccn(C5CCC5)c4n3)cc2)CC1`, the values for the inhibition in test [1], in test [2] and in test [3] were 4.19%, 4.27% and 2.97%, respectively.
Regarding `Cc1ccc(CN2CCN(CC(O)COc3ccc4c(c3)CCC4)CC2)cc1` (centres undefined), the inhibition in test [1] was -0.73%; in test [2] it was 0.88%; in test [3], -0.29%.
Taken in the same sequence, the figures for `Oc1cccc(Nc2nc(NCc3ccco3)c3ccccc3n2)c1` were 19.6%, 12.2% and 4.1%.
As to `c1cncc(CCNCc2cccc(-c3csc(-c4nc5ccccc5[nH]4)c3)c2)c1`, the results for the inhibition in test [1], in test [2] and in test [3] were 4.04%, 4.06% and 2.64%, respectively.
For the molecule `Cc1c(C(=O)N2CCc3cc4nccc(N5CCN6CCC[C@H]6C5)c4cc32)cnn1-c1ccc(C#N)cc1`, the results for the inhibition in test [1], in test [2] and in test [3] were 3.57%, 3.55% and 2.9%, respectively.
Taken in the same sequence, the figures for `C[C@H](Cc1ccc(C[C@@H](C)NC[C@H](O)c2cccc(Cl)c2)cc1)NC[C@H](O)COc1ccccc1` were 1.99%, 1.95% and 3.59%.
In the case of `Nc1nccc2ccc(-c3ccc(Oc4ccccc4)cc3)cc12`, the inhibition turned out to be 14.9% in test [1], 15.8% in test [2] and 12.2% in test [3].
Turning to `Clc1ccc(-c2nc(-c3ccncc3)c[nH]2)cc1Cl`, the inhibition in test [1] is 0.68%; in test [2] it was 0.78%; in test [3] it was -0.87%.
Taken in the same sequence, the figures for `COc1cc(NC(=O)/C=C/c2ccccc2OC(F)(F)F)cc(OCCN2CCN(CCN3CCOCC3)CC2)c1` were 3.4%, 3.05% and 2.34%.
Taken in the same sequence, the figures for `CCOc1ccc(Nc2ccc3nonc3c2S(=O)(=O)Nc2ccc(OCC)cc2)cc1` were -0.07%, -0.32% and -0.61%.
Consider `O=C(c1ccc(F)c2ccccc12)N1CCc2cc3nccc(N4CCN5CCC[C@H]5C4)c3cc21`, for which the values for the inhibition in test [1], in test [2] and in test [3] were 3.66%, 1.16% and 0.27%, respectively.
Taken in the same sequence, the figures for `Nc1cccc(CNCc2ccc(-c3cccc(-c4nc5cc(F)ccc5[nH]4)c3)cc2)c1` were -0.29%, -1.11% and -1.93%.
In the case of `CCCOc1cc(OCCC)cc(-c2cc(=O)c3ccccc3[nH]2)c1`, the inhibition in test [1] is 0.94%; in test [2], 6.37%; in test [3], 3.56%.
With `O=C(C=Cc1ccc(Cl)c(Cl)c1)NCCCCCN1CCC(c2n[nH]c3ccccc23)CC1`, the inhibition amounted to 1.5% in test [1], 2.15% in test [2] and 1.44% in test [3].
